Test results taken from PubChem BioAssay (Tox21).
Inconclusive results are not listed. Calls of active or inactive are those of the source. Unless noted, calls follow the shape of the dose curve; as a rule, active = well fitted curve in the direction sought with a large enough effect in the repeat runs; inconclusive = weak or mixed curves; inactive = flat fitted curve, though single readings scatter.

Assays:
[1] = qHTS assay to test for compound auto fluorescence at 535 nm (green) in HEK293 cells (AID 720680)
[2] = qHTS assay to test for compound auto fluorescence at 460 nm (blue) in HEK293 cell free culture (AID 720681)
Procedure, shortened: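 Test compounds were pinned into cell-free culture medium (DMEM with 10% FBS) and fluorescence was read directly at Ex/Em 405/460 nm. Signals were expressed as fluorescence equivalents of triamterene, with DMSO vehicle as control.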

[3] = qHTS assay to test for compound auto fluorescence at 535 nm (green) in HEK293 cell free culture (AID 720682)
Procedure, shortened: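 No cells present: wells hold DMEM supplemented with 10% FBS, into which compound or vehicle is pinned. Green emission is then recorded (485 nm excitation, 535 nm emission) and scaled to fluorescein.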

[4] = qHTS assay to test for compound auto fluorescence at 590 nm (red) in HEK293 cell free culture (AID 720683)
Procedure, shortened: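 Tox21 10K library compounds were pinned into cell-free DMEM with 10% FBS and fluorescence was read at excitation 540 nm. Activity is expressed as Rose Bengal sodium equivalency.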

[5] = qHTS assay to test for compound auto fluorescence at 590 nm (red) in HepG2 cell free culture (AID 720684)
Procedure, shortened: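 Ex 540 / Em 590 nm read of compound in cell-free MEM (10% FBS). Rose Bengal sodium reference.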

[6] = qHTS assay to test for compound auto fluorescence at 460 nm (blue) in HepG2 cell free culture (AID 720685)
Procedure, shortened: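 Cell-free plates of MEM plus 10% FBS received 23 nL compound or DMSO vehicle; blue-channel (405/460 nm) intensity scored against triamterene as reference fluorophore.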

[7] = qHTS assay to test for compound auto fluorescence at 535 nm (green) in HepG2 cell free culture (AID 720686)
[8] = qHTS assay to test for compound auto fluorescence at 460 nm (blue) in HepG2 cells (AID 720687)
Procedure, shortened: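 Cells (2,000/well in MEM with 10% FBS) attached overnight at 37 C, then were exposed to compound or DMSO for 1 hr at 37 C, 5% CO2. Fluorescence read at Ex/Em 405/460 nm, expressed as triamterene-equivalent signal.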

[9] = target: Glucocorticoid receptor (Homo sapiens) (UniProt P04150); assay: qHTS assay to identify small molecule agonists of the glucocorticoid receptor (GR) signaling pathway (AID 720691; active = well fitted activation curve with a large enough effect in the signal ratio in the repeat runs, not every such curve was filed as active; the % refers to the signal ratio)
Procedure, shortened: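 Agonist-mode qHTS in HeLa cells stably expressing a glucocorticoid-response-element beta-lactamase reporter. Fluorescence intensity read with FRET substrate (2 h, room temperature) after 18 h compound treatment at 37 C.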

[10] = target: Glucocorticoid receptor (Homo sapiens) (UniProt P04150); assay: qHTS assay to identify small molecule antagonists of the glucocorticoid receptor (GR) signaling pathway (AID 720692; active = well fitted inhibition curve with a large enough effect in the signal ratio in the repeat runs, not every such curve was filed as active; the % refers to the signal ratio)
Procedure, shortened: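 Inhibition of dexamethasone-driven (5 nM final) beta-lactamase expression was measured in GRE-reporter HeLa cells over 18 h at 37C. Fluorescence was read after 2 h with the B/G FRET substrate at room temperature.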
% is scaled to controls: 0 for no effect and ±100 for the full control effect.

Chain of Glucocorticoid receptor (Homo sapiens) (P04150 whole entry, looked up): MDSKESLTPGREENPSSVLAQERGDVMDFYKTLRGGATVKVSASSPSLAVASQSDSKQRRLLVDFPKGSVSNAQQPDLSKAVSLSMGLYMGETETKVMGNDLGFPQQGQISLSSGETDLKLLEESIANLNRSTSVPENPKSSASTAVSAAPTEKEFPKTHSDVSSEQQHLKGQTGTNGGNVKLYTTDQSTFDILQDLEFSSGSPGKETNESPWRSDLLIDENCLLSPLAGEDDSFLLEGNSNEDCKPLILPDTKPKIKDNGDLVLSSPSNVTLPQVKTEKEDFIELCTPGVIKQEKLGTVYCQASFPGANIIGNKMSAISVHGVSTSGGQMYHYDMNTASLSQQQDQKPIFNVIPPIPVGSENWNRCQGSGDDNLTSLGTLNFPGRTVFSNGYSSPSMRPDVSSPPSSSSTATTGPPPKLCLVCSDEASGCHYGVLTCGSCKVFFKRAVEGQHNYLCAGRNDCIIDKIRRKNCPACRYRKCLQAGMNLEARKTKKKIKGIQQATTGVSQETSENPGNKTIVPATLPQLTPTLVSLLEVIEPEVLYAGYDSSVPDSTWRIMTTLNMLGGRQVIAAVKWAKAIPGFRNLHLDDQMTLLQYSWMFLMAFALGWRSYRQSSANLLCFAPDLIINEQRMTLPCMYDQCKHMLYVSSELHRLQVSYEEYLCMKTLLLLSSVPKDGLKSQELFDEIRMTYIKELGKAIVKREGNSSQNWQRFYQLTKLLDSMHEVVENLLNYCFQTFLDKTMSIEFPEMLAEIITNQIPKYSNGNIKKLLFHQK

O=C/C=C/c1ccco1
inactive: outcome [1] | outcome [2] | outcome [3] | outcome [4] | outcome [5] | outcome [6] | outcome [7] | outcome [8] | Potency [9] | Potency [10]

CN(C)CCN(C)C
inactive: outcome [1] | outcome [2] | outcome [3] | outcome [4] | outcome [5] | outcome [6] | outcome [7] | outcome [8] | Potency [9]

CCc1cc(OC)c(C[C@H](C)N)cc1OC
inactive: outcome [1] | outcome [2] | outcome [3] | outcome [4] | outcome [5] | outcome [6] | outcome [7] | outcome [8] | Potency [9] | Potency [10]

CCCCCCC(=O)CCCCCC/C=C/C[C@@H](O)[C@H](O)[C@@](N)(CO)C(=O)O
inactive: outcome [1] | outcome [2] | outcome [3] | outcome [4] | outcome [5] | outcome [6] | outcome [7] | outcome [8] | Potency [9] | Potency [10]

CCSC(=O)Cl
inactive: outcome [1] | outcome [2] | outcome [3] | outcome [4] | outcome [5] | outcome [6] | outcome [7] | outcome [8] | Potency [9] | Potency [10]

O=C(NC(O)C(Cl)(Cl)Cl)NC(O)C(Cl)(Cl)Cl (stereo not drawn)
inactive: outcome [1] | outcome [2] | outcome [3] | outcome [4] | outcome [5] | outcome [6] | outcome [7] | outcome [8] | Potency [9] | Potency [10]

C=CC=O
inactive: outcome [1] | outcome [2] | outcome [3] | outcome [4] | outcome [5] | outcome [6] | outcome [7] | outcome [8] | Potency [9] | Potency [10]

CCNP(=S)(OC)O/C(C)=C/C(=O)OC(C)C (stereo not drawn)
inactive: outcome [1] | outcome [2] | outcome [3] | outcome [4] | outcome [5] | outcome [6] | outcome [7] | outcome [8] | Potency [9] | Potency [10]

CN(C)C1CCCCC1
inactive: outcome [1] | outcome [2] | outcome [3] | outcome [4] | outcome [5] | outcome [6] | outcome [7] | outcome [8] | Potency [9] | Potency [10]

CN1COCN(Cc2cnc(Cl)s2)/C1=N\[N+](=O)[O-]
inactive: outcome [1] | outcome [2] | outcome [3] | outcome [4] | outcome [5] | outcome [6] | outcome [7] | outcome [8] | Potency [9] | Potency [10]

N#CN
inactive: outcome [1] | outcome [2] | outcome [3] | outcome [4] | outcome [5] | outcome [6] | outcome [7] | outcome [8] | Potency [9] | Potency [10]

S=C=S
inactive: outcome [1] | outcome [2] | outcome [3] | outcome [4] | outcome [5] | outcome [6] | outcome [7] | outcome [8] | Potency [9] | Potency [10]

CCN(CC)C1CCCCC1
inactive: outcome [1] | outcome [2] | outcome [3] | outcome [4] | outcome [5] | outcome [6] | outcome [7] | outcome [8] | Potency [9] | Potency [10]

C=CCCC#N
inactive: outcome [1] | outcome [2] | outcome [3] | outcome [4] | outcome [5] | outcome [6] | outcome [7] | outcome [8] | Potency [9] | Potency [10]

O=c1[nH]oc2c1CCNC2
inactive: outcome [1] | outcome [2] | outcome [3] | outcome [4] | outcome [5] | outcome [6] | outcome [7] | outcome [8] | Potency [9] | Potency [10]

COP(=O)(O)OC
inactive: outcome [1] | outcome [2] | outcome [3] | outcome [4] | outcome [5] | outcome [6] | outcome [7] | outcome [8] | Potency [9] | Potency [10]

COc1ccc(C=O)cc1O
inactive: outcome [1] | outcome [2] | outcome [3] | outcome [4] | outcome [5] | outcome [6] | outcome [7] | outcome [8] | Potency [9] | Potency [10]

C[C@H](CN1CCOCC1)C(C(=O)N1CCCC1)(c1ccccc1)c1ccccc1
inactive: outcome [1] | outcome [2] | outcome [3] | outcome [4] | outcome [5] | outcome [6] | outcome [7] | outcome [8] | Potency [9] | Potency [10]

ClCCCCCCCl
inactive: outcome [1] | outcome [2] | outcome [3] | outcome [4] | outcome [5] | outcome [6] | outcome [7] | outcome [8] | Potency [9] | Potency [10]

CCOC(=O)Nc1cccc(OC(=O)Nc2ccccc2)c1
inactive: outcome [1] | outcome [2] | outcome [3] | outcome [4] | outcome [5] | outcome [6] | outcome [7] | outcome [8] | Potency [9] | Potency [10]

C[C@@H](N)[C@@H](O)c1ccccc1
inactive: fluorescence, % of fluorescein [1] 0.072% [at 18.6 µM] | fluorescence, % of fluorescent control [2] -0.0641% [at 18.6 µM] | activity change [3] -0.0136% [at 18.6 µM] | fluorescence, % of fluorescent control [4] 0.0965% [at 18.6 µM] | fluorescence, % of Rose Bengal [5] 0.843% [at 18.6 µM] | fluorescence, % of fluorescent control [6] -0.105% [at 18.6 µM] | fluorescence, % of fluorescein control [7] 0.0244% [at 18.6 µM] | fluorescence, % of fluorescent control [8] -0.0421% [at 18.6 µM] | Potency [9] | Potency [10]

COC(=O)[C@@H](N)CCCN/C(N)=N/[N+](=O)[O-]
inactive: outcome [1] | outcome [2] | outcome [3] | outcome [4] | outcome [5] | outcome [6] | outcome [7] | outcome [8] | Potency [9]

[P]#[In]
inactive: outcome [1] | outcome [2] | outcome [3] | outcome [4] | outcome [5] | outcome [6] | outcome [7] | outcome [8] | Potency [9] | Potency [10]

CCCN1CCC[C@@H]2Cc3[nH]ncc3C[C@H]21
inactive: outcome [1] | outcome [2] | outcome [3] | outcome [4] | outcome [5] | outcome [6] | outcome [7] | outcome [8] | Potency [9] | Potency [10]
